In the library only some 9.3% were active in any assay of this set; here they are far more common.
ELG1 DNA repair: blocks ELG1-dependent DNA repair in HEK293T cells | HEK293T ELG1-luciferase reporter, luminescence, 16 h; DNA damage induced by 5-fluorouridine | Potency, µM (titrated, usually from 46.1 µM), most hits filed as inhibitors | hit rate 2.3% among 330,000; also: nearly all actives have a fitted effect of over 55% in size
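Overnight (16 hr) co-exposure of 2,000 cells/well to 5-fluorouridine and compound at 37 °C preceded detection. Luciferase was quantified via ONE-Glo luminescence; loss of signal denotes inhibition.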
Rab9 promoter act: Rab9 promoter activation; Huh7 Rab9 promoter-luciferase reporter, luminescence, 24 h; Potency, µM (top dose mostly 9.22 µM), hits mostly activators; hit rate 2.8% among 320,000; also: nearly all actives have a fitted effect of over 60% in size
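Huh7 reporter line, Rab9 promoter upstream of luciferase. Compound exposure 24 h at 37 °C in reduced-serum medium with 10% FBS. Read-out: luminescence.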
ELG1 genotox: induces genotoxicity in HEK293T cells with luciferase-tagged ELG1 | AID 504466 | Potency, µM (highest dose often 46 µM), hits mostly activators | HEK293T ELG1-luciferase reporter, luminescence, 16 h | hit rate 1.3% among 330,000; also: nearly all actives have a fitted effect of over 60% in size
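Luminescence read-out: rising ELG1-luciferase signal, reflecting elevated ELG1 protein under genetic stress, flags genotoxic compounds. Cells were treated for 16 hr at 37 °C before ONE-Glo detection.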
NPC1 promoter act: activators of NPC1 promoter | AID 485313 | hit rate 2.4% among 320,000 | Potency, µM (titrated, usually from 9.22 µM), actives largely listed as activators | Huh7 NPC1 promoter luciferase reporter, 24 h; also: nearly all actives have a fitted effect of over 60% in size
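Readout is luciferase luminescence, reflecting NPC1 promoter activation in stably transfected Huh7 cells after 24 h compound exposure at 37 °C in reduced-serum medium with 10% FBS.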
SMN2 splice up: SMN2 splice variant enhancement; hit rate 2.8% among 210,000; HEK293 SMN2-luciferase splicing reporter, luminescence, 30-36 h; Potency, µM (highest dose often 46.1 µM), hits mostly activators; AID 1458; also: nearly all actives have a fitted effect of over 55% in size
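HEK293 cells carry an SMN2 minigene-luciferase reporter in which exon 7 inclusion puts luciferase in frame. Cells were seeded at 2000 cells/well, attached for 10-12 hours, then exposed to compounds for 30-36 hours at 37C before ONE-Glo luminescence.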
FLuc counter: firefly luciferase modulation, counter-screen for miR-21 project. P08659. purified FLuc, Km substrates, luminescence inhibition. Potency, µM (series often up to 57.5 µM), usual class: inhibitors. hit rate 6.9% among 360,000. AID 588342; also: nearly all actives have a fitted effect of over 55% in size
Target sequence (P08659 whole entry, looked up): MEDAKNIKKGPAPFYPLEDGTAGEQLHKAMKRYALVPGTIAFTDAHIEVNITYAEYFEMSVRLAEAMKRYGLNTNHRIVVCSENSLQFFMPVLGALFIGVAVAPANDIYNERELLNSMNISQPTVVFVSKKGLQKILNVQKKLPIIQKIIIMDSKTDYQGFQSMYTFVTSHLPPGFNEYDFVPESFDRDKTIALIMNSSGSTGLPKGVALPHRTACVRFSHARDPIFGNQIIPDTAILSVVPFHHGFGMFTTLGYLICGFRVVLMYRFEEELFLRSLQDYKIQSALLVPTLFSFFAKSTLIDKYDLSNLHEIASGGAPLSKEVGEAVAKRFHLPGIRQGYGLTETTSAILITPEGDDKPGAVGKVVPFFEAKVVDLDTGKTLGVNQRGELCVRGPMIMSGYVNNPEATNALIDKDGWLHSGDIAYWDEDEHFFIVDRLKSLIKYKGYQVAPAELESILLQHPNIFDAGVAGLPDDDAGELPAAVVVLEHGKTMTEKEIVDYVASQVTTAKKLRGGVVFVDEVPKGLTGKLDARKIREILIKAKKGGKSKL
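Biochemical qHTS of compounds, final roughly 60 µM downward over six points, against 10 nM purified firefly luciferase using Km concentrations of substrates (10 uM D-luciferin, 10 uM ATP) in Tris acetate pH 7.5 buffer; luminescence output.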
A number is an active result; i = inactive; ? = inconclusive; nt = not tested or not shown; [ ] = remark or other dose. Calls follow the shape of the dose curve; as a rule, active = well fitted curve in the direction sought with a large enough effect; inconclusive = small, poorly fitted or top-dose-only effect, or another doubt; inactive = no such curve, though single readings can be large; an effect the other way counts as inactive or inconclusive.

SMILES | ELG1 DNA repair | Rab9 promoter act | ELG1 genotox | NPC1 promoter act | SMN2 splice up | FLuc counter
COc1ccc(-c2cc3ccccc3cn2)cc1 | ? | 0.631µM | 2.59µM | 0.631µM | nt | 0.849µM
C/C(=N\Nc1nc(C)cc(-c2ccccc2)n1)c1ccc(F)cc1 | i | i | i | i | nt | ?
CCc1ccc(C(=O)c2cn(CC(=O)Nc3ccc(F)cc3)c3cc4c(cc3c2=O)OCO4)cc1 | nt | nt | nt | nt | i | i
Cc1cccc(NC(=O)Nc2ccncc2)c1 | ? | i | i | i | ? | 17µM
CCc1nnc(NC(=O)c2cccc(OC)c2)s1 | ? | 3.2µM | ? | 3.2µM | 16µM | 8.5µM
Nc1ccc[n+](CC(=O)c2ccccc2)c1 | i | i | i | i | nt | i
COc1ccc(-n2c(/C=C(\C)O)nc(=O)c3c(C)cc(C)nc32)cc1 | 8.2µM | i | i | i | i | i
COc1ccc(N(CC(=O)NCCc2cccc(C)c2)S(=O)(=O)c2c(C)nn(C)c2C)cc1 | nt | nt | nt | nt | i | i
COc1ccc(NC(=O)NC2CCCCCCC2)c(OC)c1 | ? | i | i | i | nt | ?
CCn1cc(C(=O)N2CCN(c3ccccn3)CC2)c(=O)c2cc(S(=O)(=O)N(C)C3CCCCC3)ccc21 | ? | i | i | i | i | i
COc1ccc(NC(=O)c2ccc3oc(=O)c(S(=O)(=O)c4ccc(C)cc4)cc3c2)cc1OC | nt | nt | nt | nt | i | i
CC(=O)Nc1cccc(Oc2ccc([N+](=O)[O-])cc2Cl)c1 | i | i | i | i | i | 23.9µM
CCOC(=O)c1cn2nc(N3CCCCC3)ccc2n1 | ? | 0.13µM | 0.58µM | 0.32µM | nt | 0.95µM
O=C(N/N=C/c1ccc(-n2ccnc2)cc1)c1cccs1 | ? | ? | ? | ? | nt | 12µM
CCN=C1NN=C(c2ccc(C)cc2)CS1 | ? | ? | ? | ? | ? | 1.1µM
O=C(/C=C\c1ccc(-c2cccc([N+](=O)[O-])c2)o1)N1CCOCC1 | i | 3.55µM | ? | ? | nt | ?
Cc1cc(C)cc(NC(=O)Nc2cccnc2)c1 | i | i | i | i | nt | ?
Cc1ccc(-c2cc(C(=O)NCCc3ccc(S(N)(=O)=O)cc3)c3ccccc3n2)cc1 | ? | i | i | i | i | 6µM
O=C(CN1CCN(C(C(=O)Nc2ccc(F)cc2)c2ccccc2)CC1)NC1CC1 (centres undefined) | i | i | i | i | nt | i
Nc1cc2nn(-c3ccccc3)nc2cc1Cl | ? | i | i | i | 3.2µM | 1.3µM
Cc1ccc(C(=O)Nc2cccc3cccnc23)cc1Cl | nt | nt | nt | nt | i | 11µM
Cn1c(=O)[nH]c(=O)c2c1nc(N1CCCCC1)n2CCCSc1nc2ccccc2s1 | 21µM | i | i | i | i | i
O/C(=C\c1ccc2ccccc2n1)c1ccc(O)cc1O | ? | 2.24µM | 2.59µM | 1.12µM | 8.91µM | 1.51µM
Fc1ccc(Nc2ccc(-c3ccc(F)cc3)nn2)cc1 | ? | 3.2µM | i | ? | nt | 5.4µM
O=C(Nc1nc(-c2ccc3c(c2)Cc2ccccc2-3)cs1)c1ccccc1 | i | i | i | i | i | i
SMILES | ELG1 DNA repair | Rab9 promoter act | ELG1 genotox | NPC1 promoter act | SMN2 splice up | FLuc counter
CCN(CC)S(=O)(=O)c1cccc(NC(=O)CSc2nc3ccccc3[nH]2)c1 | 23.1µM | i | i | i | i | i
Cc1noc(C)c1C(=O)Nc1ccc2ccccc2c1 | ? | i | ? | i | nt | ?
O=C(Nc1ccc2c(c1)OCCO2)C1CCN(C(=O)c2ccc([N+](=O)[O-])cc2)CC1 | ? | i | i | i | i | i
Cc1ccc(C(O)C2=CCCC2=O)cc1 (centres undefined) | nt | nt | nt | nt | i | nt
O=C(CCCl)N1CCN(c2nc(-c3ccccc3)cs2)CC1 | ? | ? | i | ? | nt | 15µM
CCN(C(=O)CSc1nnc(Cn2nnc3ccccc32)o1)c1nc(-c2ccccc2)cs1 | 18.4µM | i | i | i | i | i
Cn1cccc1/C=C1\SC(=O)N(c2ccccc2)C1=O | ? | 0.708µM | ? | 2µM | 11.2µM | 2.39µM
COc1ccc(-c2csc(Nc3ccccc3)n2)cc1 | ? | 1µM | 2.1µM | 2.2µM | 4µM | 3µM
CCc1nnc(NC(=O)CSc2nnc(C)n2-c2ccc(C)cc2)s1 | i | i | i | i | i | i
COc1ccc(S(=O)(=O)N(Cc2ccccc2)Cc2nc3ccccc3c(=O)[nH]2)cc1 | ? | i | i | i | i | i
CCOc1ccc(Nc2nc(N)nc(CSC(=S)N3CCN(c4ccccc4)CC3)n2)cc1 | 10µM | i | i | i | nt | i
N=c1ccn(Cc2ccc(Cl)cc2Cl)cc1 | 8.2µM | i | i | i | i | i
CC(C)(C)C1C/C(=C/c2ccccn2)C(=O)/C(=C/c2ccccn2)C1 (centres undefined) | ? | i | i | i | i | i
COc1ccc(-c2ccc(SCC(=O)N3CCOCC3)nn2)cc1 | ? | i | i | i | i | 11µM
CCOc1ccc(/C=C/C(=O)Nc2cccc(C(C)=O)c2)cc1 | ? | ? | i | ? | ? | 1.2µM
COc1cccc(NC(=O)c2ccccc2NC(=O)c2ccncc2)c1 | ? | nt | i | nt | nt | nt
Cc1ccc(Cl)cc1NC(=O)CON=C(N)c1ccccc1 | i | i | i | i | nt | i
Cc1cccc(NS(=O)(=O)c2cccc(C(=O)NCC(C)(C)N3CCOCC3)c2)c1 | ? | i | i | i | nt | i
CC(=O)C1CCCN(C(=O)c2ccc3oc(CCc4ccccc4)nc3c2)C1 (centres undefined) | ? | 2.51µM | ? | ? | nt | ?
O=C(Cc1nc2ccccc2[nH]1)c1ccc(Cl)cc1 | ? | 2.51µM | i | 2.51µM | nt | 6.01µM
Cc1cc(-c2csc(N)n2)c(C)n1Cc1ccco1 | i | i | i | i | ? | ?
O=C(Nc1cnccn1)c1csc2ccccc12 | ? | ? | ? | i | ? | 19µM
O=C(COC(=O)c1ccc(O)cc1)Nc1cc(C(F)(F)F)ccc1Cl | i | i | i | i | i | i
Cc1cccc(N2CCN(C(=O)NC3CCCCC3)CC2C)c1 (centres undefined) | i | i | i | i | nt | i
O=C(Nc1ccc2oc(-c3cccnc3)nc2c1)c1cc2ccccc2o1 | 18µM | i | i | i | i | ?
CCCN(CCC)C(=O)CSc1nc2ccccc2c(=O)n1C1CCCC1 | ? | i | i | i | i | i
Cc1cc(C)n(-c2nc(NCC(C)O)c3c4c(sc3n2)CCCC4)n1 (centres undefined) | 16µM | i | i | i | i | ?

Compound activity as filed in PubChem BioAssay.
